3CLpro inhibitor: SARS-CoV 3CLpro protease inhibition; AID 1706; P0C6X7; recombinant SARS-CoV 3CLpro, quenched FRET peptide cleavage; inhibition, % at 6 µM; 0.14% of 290,000 active; in the data active = inhibition above about 12%
BJeLR viability: kills HRASV12-expressing BJeLR cells. 0.17% of 300,000 active. inhibition, % (no concentration beside the values). BJeLR (HRASV12) viability, CellTiter-Glo ATP luminescence, 48 h; in the data active = inhibition above about 50%
RN4220 kill: kills Staphylococcus aureus RN4220. S. aureus RN4220 growth, OD600, 16 h. inhibition, % (no concentration beside the values). 0.33% of 330,000 active. AID 1259311; in the data active = inhibition above about 85%;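 also: plate controls were untreated cells for no effect and reference antibiotic for full effect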
Sa ugtP lethal: compounds lethal to S. aureus RN4220 ugtP deletion mutant. OD600 growth, 16 h. 0.54% of 330,000 active. growth inhibition, % (no concentration beside the values). AID 1259309; in the data active = growth inhibition above about 68%;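 also: plate controls were untreated wells for no effect and antibiotic for full effect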
PfHsp40 rescue: compounds rescuing yeast from Plasmodium falciparum HSP40 toxicity; S. cerevisiae expressing PfHsp40, growth rescue, ATP luminescence; 0.68% of 340,000 active; growth rescue, % at 12.5 µM; AID 504582; in the data active = growth rescue above about 28%, passing the limit was not always enough;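 also: yeast W303a lacking pdr1 and pdr3 grown in galactose medium; growth measured after three days at 30 °C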
* = called active by the depositor; . = not tested or not shown; ! = not confirmed by another sample. The list is not random: actives were taken first. Their share in the collection is about 1.3%.

SMILES	3CLpro inhibitor	BJeLR viability	RN4220 kill	Sa ugtP lethal	PfHsp40 rescue
CN[C@H]1C[C@H]2O[C@@](C)([C@H]1OC)n1c3ccccc3c3c4c(c5c6ccccc6n2c5c31)C(=O)NC4	-3	107*	.	.	.
CC(=O)Nc1ccc2nc(NC(=O)c3ccc([N+](=O)[O-])o3)sc2c1	5	5	18	98*	-1
c1csc(-c2nc3c4ccccc4c4ccccc4c3[nH]2)c1	-1	2	81	90*	-1
O=C(Nc1nc(-c2ccccn2)cs1)c1ccco1	7	8	8	-5	43*
CCn1ncc([N+](=O)[O-])c1C(=O)N1CCc2ccccc2C1	-3	-3	4	-3	0
O=C(COC(=O)CN1C(=O)NC2(CCCC2)C1=O)NCc1ccc(Cl)cc1Cl	.	.	1	1	0
O=C(N/N=C(\c1ccccc1)c1cccnc1)c1cccc(F)c1	-1	67*	.	.	315*
COc1cc(NC(=O)c2ccc3c(c2)OCCO3)ccc1NC(=O)c1cccs1	0	.	4	10	71*
CCc1cccc(C)c1NC(=O)CCCN1C(=O)NC(C)(C)C1=O	.	.	1	10	-1
Cc1ccc(-c2cc(C(=O)N/N=C\c3cnn(C)c3C)c3ccccc3n2)cc1C	-3	-15	.	.	0
O=Cc1ccc(O)c2ncccc12	4	64*	20	15	628*
CC(C)=CCN1CCN(Cc2cccc3nccnc23)CC1CCO (stereo unspecified)	-2	12	2	6	-1
O=c1oc2cc(Cl)ccc2n1CSc1nc2ccccc2s1	2	1	85*	86	0
CC1CCCCN1S(=O)(=O)c1ccc(C(=O)Nc2nnc(-c3ccccc3Cl)o2)cc1 (stereo unspecified)	3	-5	98*	98*	0
COC(=O)c1ccc(C)c(NC(=O)c2ccc(Cl)c([N+](=O)[O-])c2)c1	-4	-5	2	7	0
O=[N+]([O-])c1ccc(S(=O)(=O)NCC2CCCO2)cc1 (stereo unspecified)	4	-1	20	9	1
O=C(O)c1cccc2c1-c1ccccc1/C2=N\Nc1ccccc1	-1	3	.	.	.
C=COCCNC(=S)N1CCOCCOCCN(C(=S)NCCOC=C)CCOCC1	4	-5	3	1	-1
c1ccc2c(c1)c1c(c3ccccc32)CN2CCCC2C1 (stereo unspecified)	.	.	.	.	76*
CC(=O)c1ccc(NC(=S)Nc2ccc(Br)c(Cl)c2)cc1	3	0	100*	100*	-1
Cc1cc(-n2c(SCC(=O)NCCC3=CCCCC3)nc3n[nH]c(C)c3c2=N)ccc1Cl	3	59*	1	-7	-1
COc1ccccc1N(C)S(=O)(=O)c1ccc(C(=O)NNC(=O)c2ccccc2O)cc1	.	.	8	0	.
O=C(Nc1nc2ccccc2[nH]1)c1ccccc1F	7	85*	7	-1	-1
COc1ccc(Nc2nc(-c3ccccc3)nc3ccccc23)cc1	0	1	8	95*	6
Cc1ncc(C[n+]2csc(CCOC(=O)CC34CC5CC(CC(C5)C3)C4)c2C)c(N)n1	-4	-2	-1	-4	4
SMILES	3CLpro inhibitor	BJeLR viability	RN4220 kill	Sa ugtP lethal	PfHsp40 rescue
Cc1ccc2cccc(OCC(=O)N3CCc4ccccc43)c2n1	4	.	0	0	-1
Cc1ccc(-c2cc(-c3ccc(C)cc3)[n+](-c3ccccc3)c(-c3ccc(C)cc3)c2)cc1	.	68*	101*	100*	229*
CC(C)(C)C1CCc2c(sc(NC(=O)CSc3ncn[nH]3)c2C#N)C1 (stereo unspecified)	4	-2	-13	88*	1
COc1ccccc1N(C)S(=O)(=O)c1ccc(Cl)c(C(=O)NNC(=O)c2ccccc2O)c1	6	4	21	8	218*
CS(=O)(=O)c1ccccc1-c1nnc(NC(=O)c2ccc(S(=O)(=O)N3CCCC3)cc2)o1	.	-2	9	-2	0
Cc1ccccc1NS(=O)(=O)c1cc(S(C)(=O)=O)ccc1C	2	2	5	9	0
CCOC(=O)C1(CCCc2ccccc2)CCN(C(=O)c2cc(C)nc(C)n2)CC1	0	-11	8	4	1
COc1ccc(C2=NN(C(=O)c3ccco3)C(c3cc4ccccc4nc3Cl)C2)cc1 (stereo unspecified)	-2	-3	4	10	.
CCCCN(C)S(=O)(=O)c1ccc(C(=O)Nc2nnc(-c3cccs3)o2)cc1	5	10	104*	97*	.
O=C(O)/C=C\C(=O)Nc1ccccc1F	4	-8	7	1	37*
CC(C(=O)Nc1ccccc1)N1CCN(c2ccccn2)CC1 (stereo unspecified)	-3	12	3	12	2
C=CCN(C(=O)c1csnn1)C(C(=O)NC1CCCC1)c1cccs1 (stereo unspecified)	7	-7	5	6	1
Cc1ccc(NC(=O)CCN2C(=O)NC3(CCCC3)C2=O)cc1	.	.	3	4	-1
COC(=O)CN1C(C)=Nc2ccc(C)cc2C1c1ccccc1 (stereo unspecified)	2	1	5	1	-1
COc1ccccc1NC(=S)NNC(=O)c1ccccc1	-5	2	3	8	29*
CC1(C)C2CCC1(C)C(OC(=O)C[n+]1ccccc1N)C2 (stereo unspecified)	0	5	4	7	2
O=C1CN(CC(=O)N2CCCCC2)c2ccccc2O1	0	1	.	.	125*
CC(c1ccon1)N(C)Cc1cn(C)nc1-c1cccc(Cl)c1 (stereo unspecified)	-1	1	3	4	79*
CN(C)Cc1c(O)ccc2c(=O)c(-c3ccccc3)c(C(F)(F)F)oc12	-1	2	5	10	10
COc1ccc(-c2noc(-c3ccc4c(c3)OCO4)n2)cc1	3	-11	6	0	1
CC(C)CC(NC(=O)CCCNC(=O)CCC(=O)OC1O[C@H]2OC3(C)CC[C@H]4[C@H](C)CCC(C1C)C24OO3)C(=O)O (stereo partly specified)	0	-3	.	.	196*
CCCOc1c(Br)cc(C=NO)cc1OC	.	.	-5	86*	.
Cc1cccc(C(C)C)c1NC(=O)c1ccc(CN(c2ccccc2)S(=O)(=O)c2ccccc2)cc1	3	2	2	10	1
Oc1c(C(c2ccccn2)N2CCC(Cc3ccccc3)CC2)cc(Cl)c2cccnc12 (stereo unspecified)	2	14	93*	88*	.
Cn1ncc(C#N)c1N=CN(Cc1ccccc1)Cc1ccccc1	.	.	101*	100*	.
SMILES	3CLpro inhibitor	BJeLR viability	RN4220 kill	Sa ugtP lethal	PfHsp40 rescue
Oc1ccccc1C=NNC(=S)Nc1ccc(F)cc1	.	.	1	-31	-2
Cc1c(CC(=O)O)c(=O)oc2c(C)c3occ(-c4ccc(F)cc4)c3cc12	-2	-6	95*	100*	0
COc1cnc(-c2ccccn2)nc1Sc1ccc(C)cc1	3	-5	4	1	359*
CCOC(=O)c1c(C)oc2c1c(C(c1ccccc1)N1CCOCC1)c(O)c1ccccc12 (stereo unspecified)	7	-6	14	89*	0
COc1ccc(-c2cc(C(F)(F)F)nc(N3CCCCCC3)n2)cc1	1	2	-4	95*	-1
Cc1c(CCOC(=O)C2C3CC4CC(C3)CC2C4)sc[n+]1CC(=O)c1ccc(Br)cc1 (stereo unspecified)	-3	7	92*!	-14	1
COc1ccccc1NC(=O)C1=C(C)Nc2nc(-c3cccnc3)nn2C1c1ccccn1 (stereo unspecified)	.	.	-2	-15	-1
O=C(Nc1cccc(NC(=O)c2ccccc2)n1)c1ccccc1	-5	1	96*	31	6

Bioassay records: PubChem, several laboratories
